Source: the supplement of paper PMC6555819

Legend:
Assay in all cases: PBM binding z-score (relative to random genomic background probes); higher = stronger binding; sequences stand for … in GC…GCGATTGACAGCGTAGAATGAAGG
[1] = system: FXR:RXRa (NR concentration 270 nM, RXRa partner concentration 90 nM)
Procedure, shortened: (§1)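 Ligand-free nuclear receptor dimers were applied to custom Agilent 4×180K protein-binding microarrays whose double-stranded probes carried direct-repeat seeds, single-nucleotide variants, half-site ablations and random human genomic background sequences in 34-nt variable regions. Incubation lasted 1 h. Binding z-scores were computed against the random background probes from regression-normalized fluorescence.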

[2] = system: LXRa:RXRa (NR concentration 270 nM, RXRa partner concentration 90 nM)
Procedure, shortened: as §1

[3] = system: LXRa homodimer (NR concentration 270 nM)
Procedure, shortened: as §1

[4] = system: LXRb:RXRa (NR concentration 270 nM, RXRa partner concentration 90 nM)
Procedure, shortened: as §1

[5] = system: LXRb homodimer (NR concentration 270 nM)
Procedure, shortened: as §1

[6] = system: PPARa:RXRa (NR concentration 270 nM, RXRa partner concentration 90 nM)
Procedure, shortened: as §1

[7] = system: PPARg:RXRa (NR concentration 180 nM, RXRa partner concentration 90 nM)
Procedure, shortened: as §1

[8] = system: PPARg:RXRa 270nM:90nM, anti-RXR (NR concentration 270 nM, RXRa partner concentration 90 nM)
Procedure, shortened: as §1

[9] = system: PPARg:RXRa 30nM:10nM, anti-RXR (NR concentration 30 nM, RXRa partner concentration 10 nM)
Procedure, shortened: as §1

[10] = system: PPARg:RXRa 90nM:30nM, anti-RXR (NR concentration 90 nM, RXRa partner concentration 30 nM)
Procedure, shortened: as §1

Sequence	PBM binding z-score [1]	PBM binding z-score [2]	PBM binding z-score [3]	PBM binding z-score [4]	PBM binding z-score [5]	PBM binding z-score [6]	PBM binding z-score [7]	PBM binding z-score [8]	PBM binding z-score [9]	PBM binding z-score [10]
TAGCCTATGTCATTCAGGGGCCAGTATAGAAAGC	-0.275	-0.326	-0.461	-0.0773	0.117	-0.00609	0.175	-0.205	-0.271	-0.159
AATACAGGGTCACTAGGGCAGAGTAGGTACGAAT	6.65	5.17	1.38	4.23	1.51	5.86	8.85	6.78	3.79	6.46
AGAACGATGGCAATGAGTTGATAGCACGGGTGGC	-0.517	-0.814	-0.366	-1.05	-0.645	-0.643	0.654	-0.25	-0.674	-0.599
CATACAGGGTCAGCTGGGCCAGAGTAGGGACGGC	4.32	3.28	-0.0929	2.08	0.0372	4.46	2.85	3.35	0.594	2.16
GCTGCTAGGTCAGGTCGGTCAGCTAACGGGTACG	1.34	1.02	0.025	0.546	-0.437	1.77	0.669	1.4	-0.193	0.397
ATATGTAGGTTAGCTGGGGTCAGTCAGACTAGGC	2.47	4.36	0.893	3.37	0.881	4.38	5.08	4.38	1.86	3.72
TCTAGTTGGTCAAAGGTGACACACTCGAAATGCG	1.46	1.67	0.489	2.08	0.376	4.71	8.48	8.54	8.19	8.69
CAGCCTAGGTCAGGACCAGTATAGGAGGAACGTT	1.48	0.848	-0.0859	0.663	-0.972	1.94	0.905	0.922	-0.12	0.355
AGAATGAGGTTACCAATGATCAGGGAAACGCTTG	1.77	3.21	-0.495	1.67	-0.399	3.33	2.55	2.4	1.21	1.7
AGAACGAGGGCAATGAGCTGATAGCACGGGTGGC	0.394	0.368	-0.433	-0.35	-0.559	1.4	1.29	0.822	-0.0771	0.27
ATCTCTAGGTAAAACTTCAGTGAATCCCGAGGAT	0.0366	0.047	-0.183	-0.182	0.628	0.249	0.323	0.56	0.176	0.539
CCTCGGAGGACAACAGGAGCTCAGAGCTGCCAGA	-0.156	-0.474	-0.523	-0.921	-0.933	-0.767	-0.107	-1	-0.714	-0.999
TCCTATAGGTAAAAGGTGAAAGTCGGTGTGGTAA	2.04	1.54	-0.461	1.82	-0.544	4.65	7.68	7.41	7.38	8.23
CCTACTGGACCACGAAAGGTCATTGATTCAGTGA	3.93	5	5.74	4.47	1.54	4.5	2.84	3.67	1.47	2.9
CCTACTGGGCCAAGGTGATTGATCAGTCAAAGCA	-0.711	-0.732	-0.784	-0.722	-1.14	0.274	1.29	2.08	0.0836	1.45
CCTTACGGGTCACTGCAGGTTATAGCATCGGAGT	5.36	7.22	1.13	5.01	0.0222	4.88	3.68	4.35	1.16	3.15
CCTAGTTGGTCAAGGTCACAGACGCTATAGGTAC	4.56	3.92	1.56	3.6	0.603	4.38	3.54	3.88	1.54	2.79
TCTCGAAGGACACGAAGGTCAGAGCTTTCCAGAG	1.04	1.12	-0.125	1.03	-0.73	1.91	0.515	1.8	2.96	2.27
GCTAGCAGGTCATTTGGGTCACTCAATGACGGGC	5.14	3.76	2.34	3.32	0.927	4.37	3.89	4.06	1.29	2.66
ACCAGTTGGTCAGCTGAGGTCACACACAATTCGG	4.09	3.33	2.22	3.21	0.296	3.54	1.58	2.14	0.389	1.17
ATCGAGAGGTCGACGAGGTGAGTATACACCGTTT	3	2.28	-0.165	1.65	-0.204	3.36	1.95	2.03	0.529	1.52
CCTTACGGGTCACTGAAAGGTTATAGCATTTGGA	5.83	4.87	0.976	4.17	0.221	5.59	5.13	5.03	2.12	3.38
CATCGGAGGACAACAGGAGGTCAGAGCTGCCAGA	1.42	2.43	2.12	1.91	-0.192	2.39	0.842	0.724	-0.516	0.267
CGAGACAGGTGAGAAGGTAACTCAGCCTCGATTA	-0.0468	-0.124	-0.337	-0.343	-0.761	0.591	0.452	0.452	-0.196	0.138

Sequence	PBM binding z-score [1]	PBM binding z-score [2]	PBM binding z-score [3]	PBM binding z-score [4]	PBM binding z-score [5]	PBM binding z-score [6]	PBM binding z-score [7]	PBM binding z-score [8]	PBM binding z-score [9]	PBM binding z-score [10]
CCGACTGGGGCAAGGTTACCATTACGCACAGCCA	0.0277	0.227	-0.221	0.492	-0.9	1.75	2.79	3.17	0.732	2.4
TCTCGGAGGACACGATAGGTCAGAGCTCGACATC	1.07	1.92	0.208	0.643	-0.585	1.5	0.595	1.43	2.09	1.52
TCATATAGGTAAACAGGTGAAAGTTCGTAAGTTA	1.01	1.3	1.04	1.4	-0.228	4.15	7.28	6.52	5.93	7.06
TGTCAAAGTGCAAAGGTAACGTAAGTATCCACAC	1.4	1.63	-0.525	1.5	-0.151	3.32	5.23	5.16	2.4	4.4
ATATGTAGGTTTGCTGGGGTCATTCAGACTAGGC	3.58	3.85	1.58	4.47	1.4	4.53	2.69	3.1	0.969	2.19
TGTTGTAGATCAAAGGTTAAGAAAGCCGAAGCCT	1.59	2.17	0.185	1.96	0.623	4.47	7.96	7.88	7.16	9.01
TCTGCGAGGTCAGTTGGTCAGCTAACGAGCTGCC	4.64	3.16	0.00554	2.69	1.26	3.99	2.69	3.5	1.59	2.61
TCTAGTTGGTCAAAGATCACACACTCGAAATGCG	1.08	0.894	0.461	1.25	0.389	3.18	5.95	6.52	5.72	6.88
CCTATTAGTTGACCATAATGGCAACCGAAGCTCG	0.282	0.486	0.78	0.483	1.03	0.289	0.468	-0.0519	-0.187	0.0677
ATCTCTAGGTAAGACTCAGTTCAGTGAAGAACGC	0.226	0.477	0.614	0.261	1.05	0.0408	-0.0322	0.385	0.412	0.159
TCATATAGGTAAAGGGGAAAGTCGAACGATATGA	0.639	0.796	-0.0838	0.901	0.0683	2.18	2.99	4.18	4.55	4.52
CAAACTAGGTCAAGAGGTCCAAGTCCGCTTCCCG	3.7	2.26	0.265	1.6	0.102	4.52	7.57	6.68	4.65	6.56
CATACAGGGTGAGCTAGGCCAGAGTAGGGACGGC	0.0783	-0.27	-0.348	-0.501	-0.241	0.234	0.608	-0.129	-0.308	-0.186
CCTTACGGGTCACTGACAGGTGATAGCATTTGGA	6.8	5.19	0.411	4.32	-0.315	5.68	4.86	4.97	1.83	4
TCTTGTTGATCAAGCAGGTTAAGAAAGCCTGAGT	0.36	0.33	-0.00348	0.357	-0.269	0.497	-0.685	1.11	2.49	1.96
GCTCGGAGGCCAAGGTCAGAGCTTTGTCCGTAGA	1.41	1.03	-0.427	0.907	-1.5	1.85	0.0755	1.47	-0.393	0.573
TCTTGTAGGTCAACAGGAGGTTAAGAAAGATCGA	5.53	4.75	1.77	3.93	1.27	5.74	7.68	6.79	5.3	6.38
AAATGTAGGTTACATCCGGGTCATTCAGGCTATG	2.37	4.34	1.56	2.86	0.424	4.62	6.92	5.78	2.95	5.22
CGAACCAGGTCATTGACAGGACAGTGAATAGTAA	5.53	3.65	0.747	2.7	0.324	4.37	4.46	4.07	0.956	2.96
TCTCGGAGGACAAGAAGGTCAGAGCTTTCCAGAG	1.04	1.14	0.138	0.982	-0.842	1.9	0.179	1.35	2.52	1.71
TAGCCTAGGTCATTGGGCCAGTTTAGTACGCATC	4.25	3.21	0.757	2.35	0.194	3.88	3.49	3.27	0.719	2.06
CTCGAAAGGTCGTGCTCAGGTGAGAATACCAAAC	5.2	3.74	0.081	3.51	0.321	4.86	2.81	3.77	1.19	2.44
CCTAGCAGGCCAATCTTGGTCACTCAAGGCTTGA	-0.234	-0.221	-0.7	-0.577	-0.715	-0.114	-0.277	-0.609	-0.894	-0.992
TCTTCTAGATCAAGCAGGTTAAGAAAGCCTGAGT	0.122	0.597	-0.208	0.619	-0.0275	0.769	-0.479	1.7	3.16	2.53
